Screening data (PubChem BioAssay)
Only some compounds are listed: those with a hit (about 19% of all), similar ones and a draw of the others.
TDP1 cell CPT = DT40-hTDP1 cell growth loss with CPT | AID 686979 | chicken DT40 Tdp1-/-;hTDP1 cells + 20 nM CPT, ATP luminescence, 48 h | 12% of 420,000 active | Potency, µM (highest dose often 46.2 µM), for inactives: at the highest dose activity change, negative = growth inhibition, most hits filed as inhibitors; also: potency is read from the fitted curve at half-maximal effect; % is scaled to controls: 0 for no effect and ±100 for the full control effect; nearly all actives have a fitted effect of over 55% in size
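Chicken DT40 Tdp1-/- cells stably complemented with human TDP1 were seeded at 400 cells/well in medium containing 20 nM camptothecin, exposed to pin-transferred compounds, and grown at 37 °C for at least 48 hr. Viability was read as ATP luminescence.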
TDP1 cell noCPT = qHTS for Inhibitors of human tyrosyl-DNA phosphodiesterase 1 (TDP1): qHTS in cells in absence of CPT; 15% of 420,000 active; AID 686978, 2013; DT40 Tdp1-/- hTDP1 cells, no CPT, ATP luminescence, 48 h; Potency, µM (highest dose often 46.2 µM), inactives show top-dose activity change, negative = growth inhibition, hits mostly inhibitors; also: potency is read from the fitted curve at half-maximal effect; % is scaled to controls: 0 for no effect and ±100 for the full control effect; nearly all actives have a fitted effect of over 55% in size
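Compound effects on proliferation are scored in DT40 Tdp1-/-;hTDP1 cells in the absence of CPT. ATP levels (CellTiter-Glo luminescence) are recorded after a ≥48 hr, 37 °C incubation.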
Chronic BCR inh = chronic active BCR signaling inhibition | ABC-DLBCL IkBa-CBG/CBR reporter, luminescence ratio, 4 h | Potency, µM (series often up to 46.1 µM), for inactives: at the highest dose activity change, negative = inhibition, usual class: inhibitors | 0.05% of 340,000 active; active = well fitted inhibition curve with a large enough effect in the signal ratio, with a control signal flat, not every such curve was filed as active; inconclusive = small, poorly fitted or top-dose-only effect, or effect the other way, or a change in a side signal; the % refers to the signal ratio;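 also: potency is read from the fitted curve at half-maximal effect; plate controls were basal doxycycline-induced cells for no effect and cells given 10 µM MG132 for full effect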
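Concentration-response series (up to 46 uM) were applied to TMD8 dual-reporter cells for 4 h at 37C with doxycycline. Green/red ratio, after filter-overlap correction, defined %Activity; red signal alone was normalised to basal cells and zero luminescence.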
IL-1B inflam inh = inhibitors of inflammasome signaling (IL-1 beta secretion). 4.7% of 360,000 active. THP-1 LPS/ATP IL-1B secretion, AlphaLISA, 16 h; stronger effect = lower value. activity change, % at 57.5 µM; in the data active = activity change below about -50%; inconclusive = mostly about -30% to -49%; also: % is scaled to controls: 0 for no effect and ±100 for the full control effect
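Secreted IL-1B measured by AlphaLISA bead assay after 16 h compound exposure of THP-1 cells; compounds (final up to 57.5 uM) added 1 h before LPS (250 ng/mL) and ATP (1.25 mM) stimulation; lower signal means less secretion.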
MCF10A rerep = DNA re-replication induction in MCF 10a cells; MCF 10A DNA re-replication, Hoechst nuclear intensity, 48 h; Potency, µM (doses to about 46.1 µM), for inactives: at the highest dose activity, positive = re-replication, most hits filed as activators; 2.9% of 350,000 active; also: potency is read from the fitted curve at half-maximal effect; % of control where 0% means no effect; nearly all actives have a fitted effect of over 50% in size
SW480 rereplic = DNA re-replication induction in SW480 cells; 1.8% of 340,000 active; AID 624297; Potency, µM (top dose mostly 46.1 µM), for inactives: top-dose re-replication activation, most hits filed as activators; SW480 DNA re-replication, Hoechst DNA content imaging, 48 h; also: potency is read from the fitted curve at half-maximal effect; % of control where 0% means no effect; nearly all actives have a fitted effect of over 55% in size
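Readout is total intensity of Hoechst-stained nuclei, excited at 405 nm and collected at 500-530 nm. Compound treatment lasted 48 hr at 37 C in 5% CO2 before staining.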
Numbers without * were called inactive; u = inconclusive; x = no result given; [ ] = dose if it differs, or a comment. Unless noted, calls follow the shape of the dose curve; as a rule, active = well fitted curve in the direction sought with a large enough effect; inconclusive = small, poorly fitted or top-dose-only effect, or another doubt; inactive = no such curve, though single readings can be large; an effect the other way counts as inactive or inconclusive.

SMILES | TDP1 cell CPT | TDP1 cell noCPT | Chronic BCR inh | IL-1B inflam inh | MCF10A rerep | SW480 rereplic
CCOc1c(OC(C)=O)ccc(/C=C2\N=C(SCC)SC2=O)c1[N+](=O)[O-] | 8.1% | -15.2% | 1.4% | 26.4 | 4.2% | -11.8%
Cc1c(C(N)=O)sc2nc(-c3ccccc3)cn12 | -3.0% | -7.2% | -3.2% | 0.0 | -6.6% | -9.0%
CC(NS(=O)(=O)c1ccc(OCC(=O)NCc2ccccn2)cc1)c1ccccc1 (configuration not stated) | u | -8.9% | 0.2% | 4.1 | 0.1% | -1.0%
COC(=O)c1ccc(NC(=O)c2cc3cc4ccc(OC)c(Cl)c4nc3s2)cc1 | -19.8% | -8.6% | x | x | x | x
COc1ccccc1-c1nnc(Sc2nc([N+](=O)[O-])nn2C)o1 | u | 16.4µM* | u | -100.1* | 9.2µM* | u
Cc1ccc(S(=O)(=O)NC(=O)C2(C)CCN2C(=O)Cc2ccc(Cl)cc2Cl)cc1 (configuration not stated) | u | u | x | -15.4 | x | x
OCC1(CCOc2ccccc2)CCN(CC2=Cc3cc(Cl)ccc3OC2)CC1 | 18.4µM* | 20.6µM* | -15.1% | -92.7* | u | u
COCCNC(=O)CSc1nc2cc3c(cc2c(=O)n1Cc1ccco1)OCO3 | -27.1% | -19.3% | -2.5% | 25.5 | 3.4% | -13.3%
CSc1ccccc1OCc1cc(C(=O)N2CCN(C)C(c3ccccc3)C2)no1 (configuration not stated) | 20.6µM* | -71.3% | x | -11.8 | u | 1.6%
COc1cccc(CN2CCC(c3nnc(SCC4CCCO4)n3C)CC2)c1O (configuration not stated) | -3.5% | 0.6% | x | x | x | x
c1csc(CNc2nc(-c3cccs3)nc3ccccc23)c1 | 0.4% | -9.9% | u | -21.8 | u | -2.1%
COc1ccc(Nc2cc(Nc3cccc(OC)c3)ncn2)cc1 | -25.5% | u | u | -14.3 | -15.2% | 2.1%
O=C(Cn1cnc2ccccc21)N/N=C/C(Br)=C/c1ccccc1 | 6.51µM* | 23.1µM* | -24.5% | u | u | u
CCOc1ccc(C(=O)c2cn(Cc3ccc(OC)cc3)c3cc(OC)c(OC)cc3c2=O)cc1 | u | 18.4µM* | x | x | x | x
C#CCN(C(=O)c1ccc(OC2CCN(Cc3ccccn3)CC2)cc1)C1CCCCC1 | 16.4µM* | u | 0.9% | u | 8.7% | 2.2%
CCc1ccc(CN(C)C(=O)C2CCC(=O)N(CC3CCCCC3)C2)cc1 (configuration not stated) | 23.1µM* | u | 1.1% | -10.4 | 0.1% | -2.3%
CCCOc1ccc(N2C(=O)CC(N3CCOCC3)C2=O)cc1 (configuration not stated) | -10.5% | -8.8% | 15.8% | 28.0 | 1.7% | 7.5%
CC(C)C[C@@H](CN(C)N=O)N(C[C@H](Cc1ccccc1)N(CCc1ccccc1)N=O)N=O | u | 18.4µM* | 10.6% | -9.8 | -18.4% | 2.3%
CNC(=O)C1CCC(Cn2c(=O)c3sccc3n(Cc3ccc(F)cc3)c2=O)CC1 (configuration not stated) | 8.2µM* | 8.2µM* | x | x | x | x
CCCS(=O)(=O)NC(=O)C1(C)CCN(C(=O)C2(c3ccc(Cl)cc3)CCCC2)C1 (configuration not stated) | -22.1% | -5.9% | x | 0.0 | x | x
O=C(c1ccco1)N1CCN(CC(=O)N2CCCc3c2c(=O)oc2ccc(O)cc32)CC1 | -11.2% | -9.7% | 6.5% | 0.8 | -0.4% | -0.1%
Cc1ccc2cc3c(nc2c1)N(Cc1ccco1)CC3 | u | u | 13.1% | 40.6 | 8.5% | -0.7%
CCN(CC)c1ccc(NC(=O)c2ccc3c(c2)c(C)c(C)n3C)cc1 | 23.1µM* | 18.4µM* | u | -17.1 | u | u
Cc1ccc(-c2nnc(Nc3ccc(C(=O)N(C)C)cc3)c3ccccc23)cc1S(=O)(=O)N(C)C | 23.1µM* | 10.3µM* | x | x | x | x
N/C(=N\c1nc2ccccc2o1)NC(=O)c1ccc(Cl)cc1 | u | -5.2% | 5.8% | 8.4 | u | -3.7%
SMILES | TDP1 cell CPT | TDP1 cell noCPT | Chronic BCR inh | IL-1B inflam inh | MCF10A rerep | SW480 rereplic
Cc1ccc(Cl)cc1N1CCN(Cc2nc3c(c(=O)[nH]c(=O)n3C)n2Cc2ccccc2F)CC1 | u | 23.1µM* | -10.1% | u | u | 16.9%
Cc1ccc(N2C(=O)CS/C2=N\C(=S)Nc2ccccc2)cc1 | u | 5.8µM* | u | 17.3 | -2.8% | -5.2%
CCOC(=O)COc1ccccc1/C=C1/NC(=O)NC1=O | 10.9% | 5.6% | -0.2% | u | 13.8% | 0.6%
Clc1ncc(C#Cc2ccccc2)c2ncncc12 | 1.41µM* | 0.794µM* | x | x | x | x
CC1(C(=O)N2CCCCC2)CCN1C(=O)Cc1ccc(-c2ccccc2)cc1 (configuration not stated) | 14.6µM* | u | x | 1.2 | x | x
CC(C)(C)NS(=O)(=O)c1ccc2[nH]c3c(c2c1)CCCCC3 | u | u | -5.3% | -21.1 | 2.2% | -1.9%
Nc1c(C(=O)Nc2ccccc2)nnn1Cc1ccc(F)cc1Cl | -22.4% | -17.3% | x | x | x | x
Cc1cccc(C(=O)N(CC(=O)Nc2sc(C)c(C)c2C(N)=O)C2CCCC2)c1 | u | u | u | u | -1.8% | 11.1%
Cc1cc(Cl)ccc1C(O)c1ncc(-c2ccccc2C(F)(F)F)[nH]1 (configuration not stated) | 25.9µM* | 14.6µM* | x | 15.5 | x | x
CC1C(=O)N2CCCc3cc(NC(=O)C4CC4)cc1c32 (configuration not stated) | -5.9% | -0.7% | -3.7% | 15.2 | 4.3% | -9.8%
Cc1ccc(S(=O)(=O)N2CCC(=O)N([C@H](COCc3cccc(Cl)c3)C(C)C)CC2)cc1 | 20.6µM* | 16.4µM* | x | 11.2 | x | x
CN(C)CCOCCOc1ccc(Cl)cc1C(C)(C)C | u | u | u | -55.6* | 12.4% | u
COc1cccc(N2CCN(C(=O)c3c(C)oc4ncnc(N5CCCCC5)c34)CC2)c1 | u | 18.4µM* | x | x | x | x
Cc1cc(C)cc(NC(=S)Nc2ccc(Cl)c(Cl)c2)c1 | u | 20.6µM* | -2.2% | -23.6 | u | u
